NPSR antagonist = blocks cAMP signaling of the human neuropeptide S receptor; CHO-NPSR cells, cAMP TR-FRET, antagonist mode; hit rate 1% among 220,000; AID 1461; Potency, µM (highest dose often 38.3 µM), for the others: at the highest dose activity change, negative = inhibition, usual class: inhibitors; also: potency is read from the fitted curve at half-maximal effect; % is scaled to controls: 0 for no effect and ±100 for the full control effect; nearly all actives have a fitted effect of over 50% in size
Target sequence (Q6W5P4 whole entry, looked up): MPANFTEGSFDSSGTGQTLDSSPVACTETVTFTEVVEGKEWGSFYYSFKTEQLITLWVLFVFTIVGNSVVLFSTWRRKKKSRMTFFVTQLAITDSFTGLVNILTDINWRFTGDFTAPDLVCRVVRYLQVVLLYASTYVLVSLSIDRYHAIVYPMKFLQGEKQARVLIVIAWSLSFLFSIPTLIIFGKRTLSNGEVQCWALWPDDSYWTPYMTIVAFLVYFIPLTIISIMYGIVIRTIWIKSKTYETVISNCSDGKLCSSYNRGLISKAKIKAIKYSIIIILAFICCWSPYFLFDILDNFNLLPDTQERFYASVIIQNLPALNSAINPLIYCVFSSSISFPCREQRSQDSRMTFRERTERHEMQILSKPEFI
RXFP1 agonist = agonists of human relaxin receptor RXFP1. HEK293T-RXFP1 cAMP TR-FRET, 30 min; response scale: percent of porcine relaxin response, buffer zero. AID 2676. hit rate 0.3% among 370,000. Potency, µM (doses to about 57.5 µM), for inactives: top-dose activation, usual class: activators; also: potency is read from the fitted curve at half-maximal effect; % is scaled to controls: 0 for no effect and ±100 for the full control effect; nearly all actives have a fitted effect of over 60% in size
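Agonist response is measured as cAMP accumulation in an RXFP1-transfected HEK293T line under PDE4 inhibition. Values are scaled between buffer-only and 29 nM porcine relaxin, and EC50s come from standard Hill equation fits.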
BRCA1 expr act = BRCA1 expression activation | MCF7-BRCA1-FFLuc reporter, luminescence, 48 h; response scale: scaled: vehicle 0%, 10 µM genistein 100% | Potency, µM (top dose mostly 46.1 µM), inactives show at the top dose activation, actives largely listed as activators | hit rate 1.1% among 380,000; also: potency is read from the fitted curve at half-maximal effect; nearly all actives have a fitted effect of over 80% in size
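Compounds are tested at multiple concentrations on MCF7 BRCA1-luciferase reporter cells seeded at 2000 per well; after 48 h, a single luminescence end-point is taken and curves fitted to the normalized data.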
IL2 activator = activates IL-2 in a cell-based reporter assay; IL-2 activation reporter assay, cell-based qHTS; stimulated with anti-CD3/CD4/CD28 beads; in transgenic mouse T cells; hit rate 0.065% among 360,000; activation, % (series mostly up to about 46 µM); in the data active = activation above about 50%; inconclusive = mostly about 30% to 49%; also: 0% is about no effect
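Screening format: compound pinned onto unstimulated transgenic mouse T cells, 60 min incubation, then anti-CD3/anti-CD4/anti-CD28 bead stimulation for 18 hours at 37 degrees C, followed by EGFP and DsRed detection.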
Giardia kill = Giardia lamblia killing. Giardia lamblia trophozoite viability. activity change, % at 7.66 µM, hits read low. hit rate 0.15% among 340,000; in the data active = activity change below about -80%; inconclusive = between about -30% and that limit;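 also: parasites exposed to compound for two days anaerobically before the ATP read; % is scaled to controls: 0 for no effect and ±100 for the full control effect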
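Giardia lamblia trophozoites (100 cells/well) were incubated with compounds for 48 h at 37 deg C under anaerobic conditions. Viability was read as ATP content by one-step luminescence after 15-30 min at room temperature.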
RXFP1 antagonist = blocks the human relaxin receptor RXFP1 | Q9HBX9 | HEK293-RXFP1, relaxin-stimulated cAMP HTRF, 30 min; active compounds read low | activity change, negative = inhibition, % at 57.5 µM | hit rate 0.59% among 350,000 | AID 1259400;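 active = activity change of -60% or lower, but not beyond a set lower limit; inconclusive = change between -60% and -40%, or beyond the set limit; inactive = change above -40%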; also: % is scaled to controls: 0 for no effect and ±100 for the full control effect
* hit, by the source's call; ? = inconclusive; . = no result shown; [ ] = remark or other dose. Only some compounds are listed: those with a hit (about 1.9% of all), similar ones and a draw of the others. Unless noted, calls follow the shape of the dose curve; as a rule, active = well fitted curve in the direction sought with a large enough effect; inconclusive = small, poorly fitted or top-dose-only effect, or another doubt; inactive = no such curve, though single readings can be large; an effect the other way counts as inactive or inconclusive.

SMILES | NPSR antagonist | RXFP1 agonist | BRCA1 expr act | IL2 activator | Giardia kill | RXFP1 antagonist
c1ccc(-c2nnc(-c3ccccc3)o2)cc1 | -16%[46.1 µM] | 2% | 79% | 0 | -4 | -12
COC(=O)c1sc(NC(=O)c2cc(C)on2)nc1C | . | 2% | 10µM* | 0 | 0 | 10
CC(Sc1ncnc2sc(-c3ccccc3)cc12)C(=O)NCC1CCCO1 (configuration not stated) | . | 2% | -43% | -6 | 5 | -98*
CCOc1ccccc1C(=O)N(Cc1cc(OC)c(OC)c(OC)c1)c1ccccn1 | . | 1% | 4% | . | . | .
Cc1ccc(-c2nc3ccccc3o2)cc1NC(=O)C(C)Oc1ccccc1 (configuration not stated) | . | . | -10% | . | . | .
C[n+]1c(/C=C/c2ccnc3ccccc23)cc(/C=C/c2ccnc3ccccc23)c2ccccc21 | . | . | 0% | . | . | .
CC(Oc1cccnc1[N+](=O)[O-])C(=O)Nc1ccc(F)cc1 (configuration not stated) | . | 0% | 10% | 2 | ? | ?
CC(C)(C)OC(=O)N1CCC[C@H]1C(=O)N/N=C/c1ccc2nccnc2c1 | 9% | 0% | -1% | 6 | -5 | -7
C/C(=N\NC(=O)c1ccn(C)n1)c1cccc(NC(=O)c2ccc(C)s2)c1 | -1% | 2% | 11µM* | 0 | 26 | -7
NC1CCc2ccccc21 (configuration not stated) | . | . | 4% | . | . | .
COc1ccc(N2C(=O)C(Cl)=C(Oc3cccc(OC)c3)C2=O)cc1 | 10µM* | 0% | -85% | -5 | 5 | -17
O=C(c1cc2cc(Br)ccc2o1)N1CCCCC1 | 11% | -2% | 4.5µM* | -3 | 10 | -17
COc1cc(C(=O)N/N=C/c2ccc(OC(=O)c3ccccc3Cl)cc2)ccc1O | . | 0% | -2% | -1 | 4 | -91*
O=C(O)Cn1cnnn1 | . | . | . | . | . | 3
CCN(CC)CCOC(=O)c1ccc(N/C=C(/C#N)c2nc(-c3cc4ccccc4oc3=O)cs2)cc1 | . | 1% | 6% | -3 | -89* | -9
CS(=O)(=O)c1ccc(NC(=O)COc2ccccc2C(=O)Nc2ccccc2)cc1 | . | . | 0% | . | . | .
Cc1cc(-c2ccc(C(C)C)c(S(=O)(=O)Nc3cc(C)on3)c2)on1 | . | 1% | 0% | -3 | -17 | -65*
CCc1cc(/C=C/c2ccnc3ccccc23)ccc1N(C)C | . | . | -23% | . | . | .
CCC/C=N/Nc1nc2ccccc2s1 | 0% | 0% | 57% | 0 | 13 | -91*
CCN(CC)C(=O)Nc1ccc(OCC(O)CNC(C)(C)C)c(C(C)=O)c1 (configuration not stated) | . | . | . | . | . | -11
Cc1c(-c2ccc(Br)cc2)nc2ccccn12 | -29%[46.1 µM] | 3% | 19% | 1 | -11 | 1
NC(=O)C1CC(=O)N(c2ccc(OCc3ccc(Cl)c(Cl)c3)cc2)C1 (configuration not stated) | . | . | 10µM* | 0 | . | 2
COc1cc(/C=C(\C#N)C(=O)N2CCOCC2)cc(Br)c1O | 20% | 3% | 20% | 1 | -6 | -1
COc1ccc2nc(Cl)c(/C=N/Nc3ccccn3)cc2c1 | -23% | 1% | 3.2µM* | -2 | -21 | 2
CCc1ccc2nc(N(CCN(C)C)C(=O)c3ccc4ncsc4c3)sc2c1 | . | 1% | ? | -1 | 25 | -68*
SMILES | NPSR antagonist | RXFP1 agonist | BRCA1 expr act | IL2 activator | Giardia kill | RXFP1 antagonist
COc1ccc(/C=N/Nc2nncc3ccccc23)cc1 | 4% | 1% | 7% | -1 | ? | 2
CCOC(=O)c1cnc(-n2nc(C)cc2C)nc1Nc1ccc(OC)cc1 | ? | 2% | -30% | -2 | 0 | 4
O=S(=O)(/C(=C\c1ccc(C(F)(F)F)cc1)c1nc2ccccc2[nH]1)c1ccccc1 | . | . | -82% | 0 | -7 | -77*
Cc1ccc(Cn2c(=N)c(S(=O)(=O)c3ccc(Br)cc3)cc3c(=O)n4ccccc4nc32)cc1 | . | ? | -7% | 95* | -8 | -6
O=C(Nc1cccc(Cl)c1)c1ccncc1 | -12%[46.1 µM] | 0% | 34% | -2 | -2 | 5
O=C(CCCCCNc1nc(=S)[nH]c2ccccc12)NCCc1ccc(Cl)cc1 | -13% | 6% | -14% | -2 | 17 | -65*
O=[N+]([O-])c1ccc(Nc2ccc(F)cc2)nc1 | 31% | 2% | 18% | -1 | 7 | 21
CCOC(=O)C1(Cc2ccccc2)CCCN(C(=O)COc2ccccc2OC)C1 (configuration not stated) | . | . | 10µM* | -3 | . | 4
Cn1cc(S(=O)(=O)N2CCCC2)cc1C(=O)NCc1ccccc1Cl | . | 5% | 0% | -2 | 6 | -73*
COc1ccc(-c2nc(N3CCN(S(=O)(=O)c4ccccc4)CC3)c3ccccc3n2)cc1 | . | . | -8% | . | -12 | .
C/C(=N/NC(N)=S)c1cc2ccc(O)cc2oc1=O | -8% | -2% | -1% | 1 | 7 | -5
CNc1oc(-c2cccs2)nc1C#N | 1%[46.1 µM] | 11% | 0% | -4 | -22 | .
Nc1c(C(=O)N/N=C/c2ccc(F)cc2)oc2nc(-c3ccccc3)cc(-c3ccco3)c12 | 3% | 25% | -35% | 230* | 8 | -23
CCN1/C(=C/c2cc[n+](CCCS(=O)(=O)[O-])c3ccccc23)Sc2ccccc21 | -55% | 17% | -7% | 226* | ? | -11
CN1CCN(C(=O)c2cc(-c3ccccc3)on2)CC1 | -3%[46.1 µM] | -1% | 7.9µM* | -1 | -14 | 1
COC(=O)c1c(-c2ccncc2)csc1NC(=O)c1ccoc1C | -21%[46.1 µM] | 3% | 4.5µM* | 1 | -4 | 2
Cc1ccc(-n2c(O)c(/C=N/Nc3ccc(S(=O)(=O)N4CCOCC4)cc3[N+](=O)[O-])c3ccccc3c2=O)c(C)c1 | ? | 0% | -98% | 1 | ? | -94*
CCOc1ccc(-c2noc(-c3cccnc3)n2)cc1OC | 8%[46.1 µM] | 1% | 8.9µM* | 3 | -9 | -31
O=C(O)c1ccc2oc(SCC(=O)N3CCCCC3)nc2c1 | -5%[46.1 µM] | 0% | 7.1µM* | 2 | -1 | -1
COC(=O)c1cccc(CN2C(=O)C(C)Sc3cc(Cl)ccc32)c1 (configuration not stated) | . | . | 5µM* | -1 | . | .
COc1cc(/C=C/c2ccc3ccccc3n2)cc(OC)c1OC | . | . | 4% | . | . | .
CCCCOC(=O)Nc1ccc(N2CCOCC2)cc1 | -1%[46.1 µM] | 1% | 4.5µM* | 2 | -4 | 1
Cc1ccc(/C=N/NC(=O)Nc2ccccc2)o1 | -1% | 1% | 13µM* | 0 | -17 | -1

From PubChem BioAssay
